The record followed here is PMC10726135, “HNF4α isoforms regulate the circadian balance between carbohydrate and lipid metabolism in the liver”.

Whole data set: some 18,000 sequences, median “log2 normalized intensity” near 0.36, cut for the highest 2% near 7.3. This excerpt belongs to a sample that is enriched for the highest values.

The target of this test is T1, HNF4alpha8 (COS-7 nuclear extract) (Homo sapiens, UniProt P41235-5 1-452).
T1 sequence: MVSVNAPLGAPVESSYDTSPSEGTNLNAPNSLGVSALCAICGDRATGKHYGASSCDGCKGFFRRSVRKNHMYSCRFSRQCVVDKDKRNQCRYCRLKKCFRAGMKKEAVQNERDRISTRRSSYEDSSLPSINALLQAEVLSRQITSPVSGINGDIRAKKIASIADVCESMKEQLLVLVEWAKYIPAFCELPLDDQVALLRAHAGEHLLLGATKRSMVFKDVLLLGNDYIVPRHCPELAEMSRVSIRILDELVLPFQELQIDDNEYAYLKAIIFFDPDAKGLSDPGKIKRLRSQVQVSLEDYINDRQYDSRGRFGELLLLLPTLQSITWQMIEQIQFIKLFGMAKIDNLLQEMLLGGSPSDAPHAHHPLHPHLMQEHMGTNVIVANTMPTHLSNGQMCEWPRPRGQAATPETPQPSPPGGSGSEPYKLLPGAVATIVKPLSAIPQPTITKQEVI
The test is described as follows: protein-binding microarray; COS-7 nuclear extract on double-stranded Agilent 4x180k PBM; binding buffer, salt, pH and temperature not given in the material; high values mean tight binding. The conditions noted are these: chain copies: 2; label: 3' end of strand 1 on the slide; dsDNA, one strand shown. A digest of the protocol: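 A custom Agilent SurePrint G3 4x180k array, spotted in quadruplicate with ~44,000 test sequences as ~60-nt oligonucleotides made double-stranded, was incubated with nuclear extracts. The extracts came from COS-7 cells transiently transfected by CaPO4 with a human HNF4α isoform expression vector. Bound HNF4α was imaged on an Agilent G2565CA scanner at 2-µm resolution, and the binding signal was taken as Agilent software's background-corrected, normalized gProcessedSignal.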
Consider “CCCCCTATCCCAAGACATCAATTAACTTGTGCCTAGGGAGATTAGAGTATCGGTCGA”, for which the binding signal is 3.09 log2 normalized intensity.
In the case of “GACATGCAGTATGGGGACTTTGGACTCCTGGCCTAGGGAGATTAGAGTATCGGTCGA”, the binding signal is 8.41 log2 normalized intensity.
In the case of “GCCAGGCAGGACAGTTTTGTGTGTTTAATGGCCTAGGGAGATTAGAGTATCGGTCGA” it was 0.878 log2 normalized intensity; in that of “CAGAGGACAGGTTTCCTGAGTTACAGATAAGCCTAGGGAGATTAGAGTATCGGTCGA”, -0.778 log2 normalized intensity; in that of “TTTGTCTGTGTAGACTCATCTGGTGTCATTGCCTAGGGAGATTAGAGTATCGGTCGA”, 1.95 log2 normalized intensity.
As for “GGGGAGGTGGGAAAAGAAATGTAGTGACAGGCCTAGGGAGATTAGAGTATCGGTCGA”, the binding signal is -0.392 log2 normalized intensity.
In the case of “TACCTTTCCTGCATTAACATCAACATGGACGCCTAGGGAGATTAGAGTATCGGTCGA”, the binding signal is 2.03 log2 normalized intensity.
Regarding “AGTTTCAACTTAACCCCAGTTTAGCAATTTGCCTAGGGAGATTAGAGTATCGGTCGA”, the binding signal was 2.08 log2 normalized intensity.
Consider “TTTGAACACCTCTTCTTTCTTCTCTGGTACGCCTAGGGAGATTAGAGTATCGGTCGA”, for which the binding signal came to 1.8 log2 normalized intensity.
In the case of “GACTGTCTTAGGAAAGAACAGGTCAAAGGTGCCTAGGGAGATTAGAGTATCGGTCGA” it was 5.06 log2 normalized intensity.
In the case of “TAAGCTACTGAAAATGACCTTTGTTCCCTGGCCTAGGGAGATTAGAGTATCGGTCGA”, the binding signal worked out at 9.03 log2 normalized intensity.
In the case of “TTTTGCTCTGATCCTAGTCTTTGCCCCACTGCCTAGGGAGATTAGAGTATCGGTCGA” it was 3.94 log2 normalized intensity; in that of “CAGGTGGGAGGGGTGGACTTTGGCTTTTCCGCCTAGGGAGATTAGAGTATCGGTCGA”, 6.31 log2 normalized intensity; in that of “TCTTTTGACCTTTGCCTCATTCTTATTGCCGCCTAGGGAGATTAGAGTATCGGTCGA”, 5.61 log2 normalized intensity.
For “AGTCCTGACCTTGGACTCTGCCCTTGGCCTGCCTAGGGAGATTAGAGTATCGGTCGA” the value was 6.67 log2 normalized intensity; for “ATGTGGTCCTAAGACTAACCTTTGACCATCGCCTAGGGAGATTAGAGTATCGGTCGA”, 8.15 log2 normalized intensity; for “TCAGTTGCAGAAAAACAGGTTCTGCAACACGCCTAGGGAGATTAGAGTATCGGTCGA”, 0.876 log2 normalized intensity.
With “ACATCTTGATTTAGCCCAGTGAGACCCATTGCCTAGGGAGATTAGAGTATCGGTCGA”, the binding signal amounted to 0.922 log2 normalized intensity.
In the case of “CTTGAGTCCAGGAGTGCAAAGCTGCTATGAGCCTAGGGAGATTAGAGTATCGGTCGA” it was -0.723 log2 normalized intensity; in that of “ATCCTTCTTGACCAGGCAAGCTTGACCTTTGCCTAGGGAGATTAGAGTATCGGTCGA”, 7.77 log2 normalized intensity.
Take “AATTCCCTGCAAGGACAAAGGTCATGTTTTGCCTAGGGAGATTAGAGTATCGGTCGA”: the binding signal was 7.11 log2 normalized intensity.
Consider “CCCTGGTCTCTCTTACCCAACCAAAAACAAGCCTAGGGAGATTAGAGTATCGGTCGA”, for which the binding signal came to 3.38 log2 normalized intensity.
For “CTGTCGTCCCAGGGCAAAGGTCACCAGCTAGCCTAGGGAGATTAGAGTATCGGTCGA” the value was 7.57 log2 normalized intensity; for “CTCTGAGATTCGGTGAGGGATTGTTTAGGTGCCTAGGGAGATTAGAGTATCGGTCGA”, 0.829 log2 normalized intensity.
In the case of “GCAAACCTGCCCTTTGCTCCAGAGGAAGATGCCTAGGGAGATTAGAGTATCGGTCGA” it was 3.81 log2 normalized intensity; in that of “GGGAGGAGGGCAACCTTTGAACTGGGTCTTGCCTAGGGAGATTAGAGTATCGGTCGA”, 4.84 log2 normalized intensity.
Regarding “CTAACCAGCTCTATCAGTCTGGGTCCAGTCGCCTAGGGAGATTAGAGTATCGGTCGA”, the binding signal worked out at 2.82 log2 normalized intensity.
In the case of “TATTTGGATAATGTGCCCTTTGTACCTGGGGCCTAGGGAGATTAGAGTATCGGTCGA” it was 7.72 log2 normalized intensity.
As to “TTTGTTGCCTCTTTTCTGCTTTTGGAATTTGCCTAGGGAGATTAGAGTATCGGTCGA”, the binding signal was found to be 3.37 log2 normalized intensity.
In the case of “TATGCTCTCTCTCCACCTGGAGGGACTTTGGCCTAGGGAGATTAGAGTATCGGTCGA” it was 3.06 log2 normalized intensity.
In the case of “AATACTCTGAGTAAACACAGACTTTGGAATGCCTAGGGAGATTAGAGTATCGGTCGA” it was 4.55 log2 normalized intensity; in that of “TGGGGACCTTTGGGCTCTGACCCGAAGGGTGCCTAGGGAGATTAGAGTATCGGTCGA”, 2.6 log2 normalized intensity.
In the case of “CCTAAGCCTTATTATCTGCTTTTATGACCTGCCTAGGGAGATTAGAGTATCGGTCGA”, the binding signal stood at 3.51 log2 normalized intensity.
Take “TTGATCCAGGATCCTTCTTGACCAGGCAAGGCCTAGGGAGATTAGAGTATCGGTCGA”: the binding signal was 0.747 log2 normalized intensity.
In the case of “CACTGGGCTGATGACCTTTGACTGAGATGGGCCTAGGGAGATTAGAGTATCGGTCGA” it was 5.81 log2 normalized intensity.
For “GAGAGTTTTCCTTGGCTGTGCTGCCCTTTGGCCTAGGGAGATTAGAGTATCGGTCGA” the value was 4.01 log2 normalized intensity.
Turning to “CATCTTTGAAGAGCACAGGGTCAGCAGATCGCCTAGGGAGATTAGAGTATCGGTCGA”, the binding signal amounted to 1.59 log2 normalized intensity.
In the case of “GCAGTTTTTGATCAAGGAGGACTTTGGAATGCCTAGGGAGATTAGAGTATCGGTCGA”, the binding signal was 7.54 log2 normalized intensity.
In the case of “ACTTAAAAGAAGCTACTAGCAAATCTGCCCGCCTAGGGAGATTAGAGTATCGGTCGA” it was -0.288 log2 normalized intensity; in that of “TTACCCTGCAGTGTGACCTTTGCCTTCTTGGCCTAGGGAGATTAGAGTATCGGTCGA”, 8.09 log2 normalized intensity; in that of “AGCAATACATTGAACTTTGAACACCTCTTCGCCTAGGGAGATTAGAGTATCGGTCGA”, 6.54 log2 normalized intensity.
Take “GGAGGACTTTGGAATGGCAGTGCTTGTCCAGCCTAGGGAGATTAGAGTATCGGTCGA”: the binding signal was determined as 2.52 log2 normalized intensity.
In the case of “AAACAGACCTCTCTCTCCCCAGACAGCCACGCCTAGGGAGATTAGAGTATCGGTCGA” it was 2.71 log2 normalized intensity.
With “TCACTGTAACCTTTGCCCCCCAAGTTGAAGGCCTAGGGAGATTAGAGTATCGGTCGA”, the binding signal was 7.68 log2 normalized intensity.
In the case of “GGGTGGGGTGCTGCCTTTCCTGTGACTTTTGCCTAGGGAGATTAGAGTATCGGTCGA” it was 2.09 log2 normalized intensity.
In the case of “TTTCAACATTTAACTTAACCACTCAATCAGGCCTAGGGAGATTAGAGTATCGGTCGA” it was -0.86 log2 normalized intensity.
